# Assay results reported in the supplement of paper PMC10849652.
# About 8,800 targets were measured; listed, in parts, are those with a hit and a random draw of the rest. About 0.5% of all pairs of compound and target were hits.
# Compound: C1=CC=C(C=C1)[C@H](COC2=CC3=C(C=C2)NC(=O)N3)NC(=O)C4=CC=CN(C4=O)CC5=CC(=C(C=C5)F)F
# Test: log2 fold change, soluble protein after heating vs DMSO (PISA); higher = thermal stabilisation; K562 lysate, 10 uM; active = over 0.2 and 3.5 SD of the protein, either way, in both replicates (recomputed)
# Summary of the method: (§1)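 A 30 min treatment with 10 μM compound was applied to crude K562 extract at 1 mg/mL protein in PBS pH 7.4 with 1 mM MgCl2. Heating for 3 min spanned 48°C-58°C, after which aliquots were pooled, adjusted to 0.5% NP-40 at 4°C and spun at 21,000xg for 90 min. TMTpro 16plex LC-MS/MS of the supernatant, with channel sums equalised, gave values recorded as log-two fold change in thermal stability against solvent controls, from duplicates.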
# UniProt O15379, sequence (O15379 whole entry, looked up): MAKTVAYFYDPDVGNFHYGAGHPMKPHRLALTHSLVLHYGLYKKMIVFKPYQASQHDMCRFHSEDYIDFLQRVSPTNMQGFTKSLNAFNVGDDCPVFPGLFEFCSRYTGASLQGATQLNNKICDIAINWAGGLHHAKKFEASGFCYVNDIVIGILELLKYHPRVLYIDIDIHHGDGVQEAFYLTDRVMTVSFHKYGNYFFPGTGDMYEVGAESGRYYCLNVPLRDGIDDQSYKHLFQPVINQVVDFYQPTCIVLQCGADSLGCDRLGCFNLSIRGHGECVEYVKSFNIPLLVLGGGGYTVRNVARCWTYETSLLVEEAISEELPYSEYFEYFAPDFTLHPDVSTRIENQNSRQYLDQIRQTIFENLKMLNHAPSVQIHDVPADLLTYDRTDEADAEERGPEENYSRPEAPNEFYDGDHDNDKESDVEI
# UniProt P20839, sequence (P20839 whole entry, looked up): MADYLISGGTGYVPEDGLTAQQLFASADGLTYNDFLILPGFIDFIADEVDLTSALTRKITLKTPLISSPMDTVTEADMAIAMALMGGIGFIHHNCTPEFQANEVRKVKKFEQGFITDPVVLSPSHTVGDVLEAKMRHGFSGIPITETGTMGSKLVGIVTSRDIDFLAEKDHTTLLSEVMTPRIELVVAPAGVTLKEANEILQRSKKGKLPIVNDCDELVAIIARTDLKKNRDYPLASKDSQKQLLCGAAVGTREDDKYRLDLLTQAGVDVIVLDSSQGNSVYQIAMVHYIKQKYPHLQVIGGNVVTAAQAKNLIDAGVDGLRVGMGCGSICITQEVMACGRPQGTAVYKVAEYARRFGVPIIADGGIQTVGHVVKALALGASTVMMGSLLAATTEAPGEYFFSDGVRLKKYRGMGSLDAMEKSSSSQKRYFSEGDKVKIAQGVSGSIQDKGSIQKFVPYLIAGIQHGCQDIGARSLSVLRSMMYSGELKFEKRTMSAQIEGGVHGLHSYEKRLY
# UniProt Q9Y5Q9, sequence (Q9Y5Q9 whole entry, looked up): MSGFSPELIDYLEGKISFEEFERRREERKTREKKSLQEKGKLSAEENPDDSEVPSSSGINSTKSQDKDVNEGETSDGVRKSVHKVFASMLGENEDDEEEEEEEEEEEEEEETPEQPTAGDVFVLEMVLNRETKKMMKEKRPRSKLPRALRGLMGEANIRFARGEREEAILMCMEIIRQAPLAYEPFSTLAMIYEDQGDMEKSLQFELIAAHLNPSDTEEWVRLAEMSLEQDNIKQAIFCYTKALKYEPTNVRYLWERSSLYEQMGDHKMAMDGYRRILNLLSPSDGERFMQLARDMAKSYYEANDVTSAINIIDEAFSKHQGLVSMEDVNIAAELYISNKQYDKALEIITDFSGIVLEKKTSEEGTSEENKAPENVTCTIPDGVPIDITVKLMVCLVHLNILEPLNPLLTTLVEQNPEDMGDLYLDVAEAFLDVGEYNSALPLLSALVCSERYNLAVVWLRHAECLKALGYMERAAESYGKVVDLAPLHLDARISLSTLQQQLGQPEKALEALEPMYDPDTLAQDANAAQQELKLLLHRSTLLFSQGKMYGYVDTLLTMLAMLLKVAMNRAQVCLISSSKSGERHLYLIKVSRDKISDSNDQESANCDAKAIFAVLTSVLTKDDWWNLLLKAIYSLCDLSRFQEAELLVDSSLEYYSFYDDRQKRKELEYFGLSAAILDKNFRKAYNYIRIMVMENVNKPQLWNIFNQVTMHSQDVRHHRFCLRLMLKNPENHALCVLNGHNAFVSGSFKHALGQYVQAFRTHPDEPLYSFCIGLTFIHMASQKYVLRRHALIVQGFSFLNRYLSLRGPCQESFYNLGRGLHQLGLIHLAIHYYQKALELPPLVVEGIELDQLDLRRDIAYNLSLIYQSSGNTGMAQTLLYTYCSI
# UniProt O00425, sequence (O00425 whole entry, looked up): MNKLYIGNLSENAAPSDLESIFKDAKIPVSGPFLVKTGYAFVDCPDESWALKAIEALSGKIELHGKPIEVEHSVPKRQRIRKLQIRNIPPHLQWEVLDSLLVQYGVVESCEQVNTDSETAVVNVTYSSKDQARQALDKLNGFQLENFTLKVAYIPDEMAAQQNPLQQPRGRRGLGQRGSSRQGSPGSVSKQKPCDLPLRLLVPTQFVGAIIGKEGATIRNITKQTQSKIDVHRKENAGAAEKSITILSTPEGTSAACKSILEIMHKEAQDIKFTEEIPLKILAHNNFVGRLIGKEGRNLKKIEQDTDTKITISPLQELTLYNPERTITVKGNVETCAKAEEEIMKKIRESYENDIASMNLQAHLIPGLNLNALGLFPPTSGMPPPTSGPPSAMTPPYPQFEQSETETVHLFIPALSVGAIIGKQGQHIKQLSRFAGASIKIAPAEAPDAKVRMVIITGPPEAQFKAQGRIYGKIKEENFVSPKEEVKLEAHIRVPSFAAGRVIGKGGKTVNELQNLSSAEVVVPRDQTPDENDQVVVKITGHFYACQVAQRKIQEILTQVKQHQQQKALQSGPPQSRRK
# UniProt Q9NSE4, sequence (Q9NSE4 whole entry, looked up): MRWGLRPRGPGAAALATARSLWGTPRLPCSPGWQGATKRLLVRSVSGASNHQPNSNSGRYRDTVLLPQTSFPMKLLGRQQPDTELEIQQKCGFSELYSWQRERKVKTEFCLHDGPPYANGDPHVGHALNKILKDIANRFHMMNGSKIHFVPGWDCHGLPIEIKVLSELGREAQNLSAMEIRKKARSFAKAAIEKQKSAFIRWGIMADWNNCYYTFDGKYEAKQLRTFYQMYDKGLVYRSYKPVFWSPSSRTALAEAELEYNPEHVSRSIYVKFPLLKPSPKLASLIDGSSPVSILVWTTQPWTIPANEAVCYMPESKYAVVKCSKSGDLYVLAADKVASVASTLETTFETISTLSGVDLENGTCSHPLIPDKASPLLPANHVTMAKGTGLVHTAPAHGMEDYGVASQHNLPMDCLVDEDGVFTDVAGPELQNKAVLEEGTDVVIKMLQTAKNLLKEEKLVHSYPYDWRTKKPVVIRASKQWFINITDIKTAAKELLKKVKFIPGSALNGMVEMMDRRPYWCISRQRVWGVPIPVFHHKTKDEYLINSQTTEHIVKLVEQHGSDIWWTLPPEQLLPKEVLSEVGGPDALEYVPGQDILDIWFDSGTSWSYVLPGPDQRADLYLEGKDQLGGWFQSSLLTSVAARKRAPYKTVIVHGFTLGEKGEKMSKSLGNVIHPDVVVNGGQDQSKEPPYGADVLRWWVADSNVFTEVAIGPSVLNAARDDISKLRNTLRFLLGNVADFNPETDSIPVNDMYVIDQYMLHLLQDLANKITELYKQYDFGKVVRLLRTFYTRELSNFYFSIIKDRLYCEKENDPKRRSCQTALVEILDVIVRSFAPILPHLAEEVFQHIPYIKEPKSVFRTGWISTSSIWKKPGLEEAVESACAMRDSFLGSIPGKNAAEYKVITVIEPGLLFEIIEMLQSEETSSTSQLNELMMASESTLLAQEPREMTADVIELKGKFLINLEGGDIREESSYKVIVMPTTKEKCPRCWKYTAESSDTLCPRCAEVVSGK
# UniProt Q6AI08, sequence (Q6AI08 whole entry, looked up): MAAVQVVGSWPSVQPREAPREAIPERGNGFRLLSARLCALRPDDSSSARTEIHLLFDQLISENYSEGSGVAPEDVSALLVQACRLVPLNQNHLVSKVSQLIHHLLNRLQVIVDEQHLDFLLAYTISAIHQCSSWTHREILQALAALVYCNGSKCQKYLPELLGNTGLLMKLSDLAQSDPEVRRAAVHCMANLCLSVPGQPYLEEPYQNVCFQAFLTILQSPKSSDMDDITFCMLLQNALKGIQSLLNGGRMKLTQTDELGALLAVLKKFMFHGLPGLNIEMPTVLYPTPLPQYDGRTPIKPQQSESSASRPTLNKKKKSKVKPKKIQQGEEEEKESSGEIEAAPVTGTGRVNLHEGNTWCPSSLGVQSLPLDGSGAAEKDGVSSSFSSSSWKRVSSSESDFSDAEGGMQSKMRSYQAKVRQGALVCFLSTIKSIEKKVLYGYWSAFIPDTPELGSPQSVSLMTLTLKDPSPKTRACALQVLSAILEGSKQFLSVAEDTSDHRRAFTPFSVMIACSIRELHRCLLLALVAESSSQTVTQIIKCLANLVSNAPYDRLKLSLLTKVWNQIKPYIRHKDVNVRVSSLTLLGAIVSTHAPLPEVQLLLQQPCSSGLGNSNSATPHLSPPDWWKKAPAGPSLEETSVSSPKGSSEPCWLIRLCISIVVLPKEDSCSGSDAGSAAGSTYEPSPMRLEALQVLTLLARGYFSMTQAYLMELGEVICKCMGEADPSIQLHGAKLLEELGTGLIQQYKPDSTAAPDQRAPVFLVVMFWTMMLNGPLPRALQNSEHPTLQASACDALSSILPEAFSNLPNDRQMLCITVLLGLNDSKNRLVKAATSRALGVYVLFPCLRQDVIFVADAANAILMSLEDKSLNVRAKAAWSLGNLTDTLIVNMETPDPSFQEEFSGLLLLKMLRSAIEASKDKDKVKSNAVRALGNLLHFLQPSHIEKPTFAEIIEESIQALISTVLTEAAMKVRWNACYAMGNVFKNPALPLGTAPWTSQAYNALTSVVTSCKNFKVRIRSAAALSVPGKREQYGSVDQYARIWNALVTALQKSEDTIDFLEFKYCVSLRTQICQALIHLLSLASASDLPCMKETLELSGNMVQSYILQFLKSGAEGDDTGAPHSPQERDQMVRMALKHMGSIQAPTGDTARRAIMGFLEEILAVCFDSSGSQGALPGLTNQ
# UniProt P17096, sequence (P17096 whole entry, looked up): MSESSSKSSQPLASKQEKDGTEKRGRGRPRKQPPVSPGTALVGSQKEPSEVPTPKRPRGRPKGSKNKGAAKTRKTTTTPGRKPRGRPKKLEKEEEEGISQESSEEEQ
# UniProt Q99795, sequence (Q99795 whole entry, looked up): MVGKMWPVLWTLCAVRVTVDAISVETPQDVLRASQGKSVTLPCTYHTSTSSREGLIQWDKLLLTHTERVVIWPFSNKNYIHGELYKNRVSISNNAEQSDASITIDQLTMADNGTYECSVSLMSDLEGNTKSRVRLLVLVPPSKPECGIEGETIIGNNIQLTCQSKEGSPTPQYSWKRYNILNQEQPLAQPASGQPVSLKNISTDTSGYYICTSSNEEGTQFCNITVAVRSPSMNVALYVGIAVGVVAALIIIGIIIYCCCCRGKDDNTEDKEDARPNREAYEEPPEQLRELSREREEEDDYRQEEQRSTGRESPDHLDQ
row,Target,log2 fold change
1,HK2 (UniProt P52789),-0.021 (inactive)
2,IGF2BP3 (UniProt O00425),-0.02 (inactive)
3,INPPL1 (UniProt O15357),0.014 (inactive)
4,HMGB2 (UniProt P26583),0.022 (inactive)
5,ILRUN (UniProt Q9H6K1),0.078 (inactive)
6,HMGA1 (UniProt P17096),0.009 (inactive)
7,HDAC3 (UniProt O15379),-0.035 (inactive)
8,HMGN5 (UniProt Q5JSK9),-0.067 (inactive)
9,HAUS3 (UniProt Q68CZ6),-0.035 (inactive)
10,"HDLBP, A0A024R4E5",-0.024 (inactive)
11,IFNGR1 (UniProt P15260),0.094 (inactive)
12,ILKAP (UniProt Q9H0C8),-0.004 (inactive)
13,HMGCS1 (UniProt Q01581),0.043 (inactive)
14,HMGN5 (UniProt P82970),0.033 (inactive)
15,GOLGA1 (UniProt Q92805),-0.042 (inactive)
16,INTS14 (UniProt Q96SY0),0.067 (inactive)
17,INTS10 (UniProt Q9NVR2),-0.015 (inactive)
18,GPA33 (UniProt Q99795),0.007 (inactive)

row,Target,log2 fold change
1,HAUS7 isoform 2 (UniProt Q99871),0.163 (inactive)
2,IRAK4 (UniProt Q9NWZ3),-0.02 (inactive)
3,GOLPH3L (UniProt Q9H4A5),-0.046 (inactive)
4,INTS1 (UniProt Q8N201),-0.017 (inactive)
5,GMIP (UniProt Q9P107),0.023 (inactive)
6,IARS2 (UniProt Q9NSE4),0.004 (inactive)
7,GLUL (UniProt P15104),-0.011 (inactive)
8,HNRNPM (UniProt M0QZM1),-0.093 (inactive)
9,GNB1 (UniProt P62873),0.042 (inactive)
10,HTT (UniProt P42858),0.039 (inactive)
11,HEATR6 (UniProt Q6AI08),-0.039 (inactive)
12,"HNRNPL, A0A3B3ITJ4",-0.063 (inactive)
13,GTF3C3 (UniProt Q9Y5Q9),-0.018 (inactive)
14,GLYR1 (UniProt Q49A26),-0.179 (inactive)
15,IMPDH1 isoform 6 (UniProt P20839),-0.008 (inactive)
16,HNRNPL (UniProt P14866),-0.01 (inactive)
17,HNRNPD isoform 2 (UniProt Q14103),0.059 (inactive)

# Compound: CC1=C(SC2=C1C(=N[C@H](C3=NN=C(N32)C)CC(=O)N)C4=CC=C(C=C4)Cl)C
# Test: as above
# Summary of the method: as §1
row,Target,log2 fold change
1,HK2 (UniProt P52789),-0.016 (inactive)
2,IGF2BP3 (UniProt O00425),0.005 (inactive)
3,INPPL1 (UniProt O15357),0.029 (inactive)
4,HMGB2 (UniProt P26583),-0.069 (inactive)
5,ILRUN (UniProt Q9H6K1),-0.021 (inactive)
6,HMGA1 (UniProt P17096),0.024 (inactive)
7,HDAC3 (UniProt O15379),0.009 (inactive)
8,HMGN5 (UniProt Q5JSK9),0.015 (inactive)
9,HAUS3 (UniProt Q68CZ6),0.023 (inactive)
10,"HDLBP, A0A024R4E5",-0.013 (inactive)
11,IFNGR1 (UniProt P15260),0.083 (inactive)
12,ILKAP (UniProt Q9H0C8),-0.004 (inactive)
13,HMGCS1 (UniProt Q01581),-0.022 (inactive)
14,HMGN5 (UniProt P82970),0.05 (inactive)
15,GOLGA1 (UniProt Q92805),0.045 (inactive)
16,INTS14 (UniProt Q96SY0),0.034 (inactive)
17,INTS10 (UniProt Q9NVR2),-0.057 (inactive)
18,GPA33 (UniProt Q99795),0.024 (inactive)

row,Target,log2 fold change
1,HAUS7 isoform 2 (UniProt Q99871),0.036 (inactive)
2,IRAK4 (UniProt Q9NWZ3),-0.014 (inactive)
3,GOLPH3L (UniProt Q9H4A5),0.005 (inactive)
4,INTS1 (UniProt Q8N201),0.065 (inactive)
5,GMIP (UniProt Q9P107),-0.04 (inactive)
6,IARS2 (UniProt Q9NSE4),0.013 (inactive)
7,GLUL (UniProt P15104),-0.063 (inactive)
8,HNRNPM (UniProt M0QZM1),-0.092 (inactive)
9,GNB1 (UniProt P62873),-0.051 (inactive)
10,HTT (UniProt P42858),-0.088 (inactive)
11,HEATR6 (UniProt Q6AI08),-0.086 (inactive)
12,"HNRNPL, A0A3B3ITJ4",-0.011 (inactive)
13,GTF3C3 (UniProt Q9Y5Q9),-0.019 (inactive)
14,GLYR1 (UniProt Q49A26),0.066 (inactive)
15,IMPDH1 isoform 6 (UniProt P20839),0.025 (inactive)
16,HNRNPL (UniProt P14866),-0.024 (inactive)
17,HNRNPD isoform 2 (UniProt Q14103),-0.015 (inactive)
